Experimental findings from PubChem BioAssay (EPA / NIEHS) are described below.

Test [1] has as its target human Thyroid hormone Receptor alpha (TRa), THRA (gene 7067) (UniProt P10827). The test is described as follows: ATG_hTRa_XSP1: Attagene TRANS-FACTORIAL Multi-Species (XSP1) HepG2 Assay for human Thyroid hormone Receptor alpha (TRa) (AID 2283805). The essentials:
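HepG2 cells transiently transfected with GAL4-UAS reporter units expressing chimeric NR-Gal4 proteins, dosed 24 hours with 3 nM 6-alpha-fluorotestosterone present. Reporter mRNA measured by RT-PCR and capillary electrophoresis; gain of signal fitted versus DMSO.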

Test [2] relates to turtle Thyroid Hormone Receptor, alpha (TRa), gene 101949057. The test is described as follows: ATG_trTRa_XSP1: Attagene TRANS-FACTORIAL Multi-Species (XSP1) HepG2 Assay for turtle Thyroid Hormone Receptor, alpha (TRa) (AID 2283806). A digest of the protocol:
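HepG2 cells transiently transfected with GAL4-UAS reporter units and chimeric receptor-Gal4 constructs, with 3 nM 6-alpha-fluorotestosterone present. Reporter mRNA was quantified 24 h after dosing by RT-PCR, 6-FAM labelling and capillary electrophoresis; gain of signal versus DMSO.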

Test [3] concerns the target zebrafish Thyroid Hormone Receptor alpha (TRa), thraa (gene 30670) (UniProt Q98867). The test is described as follows: ATG_zfTRa_XSP1: Attagene TRANS-FACTORIAL Multi-Species (XSP1) HepG2 Assay for zebrafish Thyroid Hormone Receptor alpha (TRa) (AID 2283807). A digest of the protocol:
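HepG2 cells transiently transfected with GAL4-UAS reporter units including a zebrafish TRa–Gal4 chimera, dosed 24 h with 3 nM 6-alpha-fluorotestosterone present. Reporter mRNA quantified by RT-PCR and capillary electrophoresis; gain versus DMSO.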

In test [4] the target is human Thyroid hormone Receptor beta (TRb), THRB (gene 7068) (UniProt P10828). The test is described as follows: ATG_hTRb_XSP1: Attagene TRANS-FACTORIAL Multi-Species (XSP1) HepG2 Assay for human Thyroid hormone Receptor beta (TRb) (AID 2283808). A digest of the protocol:
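HepG2 cells transiently transfected with reporter units driving GAL4-UAS reporters for chimeric NR-Gal4 proteins; 24 h chemical exposure with 3 nM 6-alpha-fluorotestosterone present. Reporter mRNA quantified by RT-PCR and capillary electrophoresis, gain of signal versus DMSO.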

Test [5] concerns the target zebrafish Thyroid Hormone Receptor beta (TRb), thrb (gene 30607) (UniProt Q9PVE4). The test is described as follows: ATG_zfTRb_XSP1: Attagene TRANS-FACTORIAL Multi-Species (XSP1) HepG2 Assay for zebrafish Thyroid Hormone Receptor beta (TRb) (AID 2283809). A digest of the protocol:
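HepG2 cells transiently transfected with multiplexed GAL4-UAS reporter units expressing chimeric zebrafish TRb–Gal4. Dosed 24 h with 3 nM 6-alpha-fluorotestosterone present; reporter mRNA measured by RT-PCR, HpaI digestion and capillary electrophoresis; gain of signal versus DMSO.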

A short description of test [6]: ATG_XTT_Cytotoxicity_XSP1: Cytotoxicity Assessment in the Attagene TRANS-FACTORIAL Multi-Species (XSP1) HepG2 Assay (AID 2283810). The essentials: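 XTT viability readout taken at 24 hours post-dosing in HepG2 liver cells co-treated with 3 nM 6-alpha-fluorotestosterone. Signal loss relative to DMSO controls reflects cytotoxicity.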
Test [7] is described as follows: ATG_M_06_XSP2: Attagene TRANS-FACTORIAL Multi-Species (XSP2) HepG2 Assay for M06 Transcription Factor (Internal Marker) (AID 2283811).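 Note: hits are increases in signal above the DMSO baseline.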 A digest of the protocol: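 HepG2 cells transiently transfected with GAL4-UAS multi-reporter constructs, dosed 24 h with 3 nM 6-alpha-fluorotestosterone plus 1.5 nM norgestrel present to stimulate androgen receptor. Reporter mRNA quantified by RT-PCR, 6-FAM labelling, HpaI digestion and capillary electrophoresis; gain-of-signal fitted versus DMSO baseline.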

In test [8] the test system is turtle Estrogen Receptor (ERa), gene 101933533. The test is described as follows: ATG_trERa_XSP2: Attagene TRANS-FACTORIAL Multi-Species (XSP2) HepG2 Assay for turtle Estrogen Receptor (ERa) (AID 2283812).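 Note: human HepG2 liver cells transiently expressing turtle ERa-Gal4 chimeric receptor; actives raise reporter signal above DMSO so AC50 reflects agonist activity.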 A digest of the protocol:
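HepG2 cells transiently transfected with GAL4-UAS reporter units expressing turtle ERa-Gal4 chimera. Reporter mRNA measured after 24 h dosing by RT-PCR, fluorescent labelling and capillary electrophoresis; gain of signal fitted versus DMSO.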

Test [9] concerns the target Estrogen receptor beta (Homo sapiens) (UniProt Q92731). The test can be described thus: ATG_hERb_XSP2: Attagene TRANS-FACTORIAL Multi-Species (XSP2) HepG2 Assay for human Estrogen Receptor (ERb) (AID 2283813).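 Note: actives raise reporter mRNA above DMSO so AC50 reflects agonist induction.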 The essentials:
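HepG2 cells transiently transfected with GAL4-UAS reporter units and chimeric human ERb-Gal4, 24 h exposure. Reporter mRNA quantified by RT-PCR with FAM labelling, HpaI digestion and capillary electrophoresis; gain of signal versus DMSO.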

For test [10], the target named is GAL4 Transcription Factor (Internal Marker), GAL4 (gene 855828) (UniProt P04386). The test is described as follows: ATG_GAL4_XSP2: Attagene TRANS-FACTORIAL Multi-Species (XSP2) HepG2 Assay for GAL4 Transcription Factor (Internal Marker) (AID 2283814).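 Note: GAL4 reporter mRNA background control in MRTU transfected cells not a receptor target.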 A digest of the protocol: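 HepG2 cells transiently transfected with GAL4-UAS reporter units, stimulated with 3 nM 6-alpha-fluorotestosterone plus 1.5 nM norgestrel, dosed 24 h. Reporter mRNA by RT-PCR/capillary electrophoresis; gain-of-signal fit versus DMSO, background control.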
Chain of GAL4 Transcription Factor (Internal Marker), GAL4 (gene 855828) (P04386 whole entry, looked up, the tested form may be a part): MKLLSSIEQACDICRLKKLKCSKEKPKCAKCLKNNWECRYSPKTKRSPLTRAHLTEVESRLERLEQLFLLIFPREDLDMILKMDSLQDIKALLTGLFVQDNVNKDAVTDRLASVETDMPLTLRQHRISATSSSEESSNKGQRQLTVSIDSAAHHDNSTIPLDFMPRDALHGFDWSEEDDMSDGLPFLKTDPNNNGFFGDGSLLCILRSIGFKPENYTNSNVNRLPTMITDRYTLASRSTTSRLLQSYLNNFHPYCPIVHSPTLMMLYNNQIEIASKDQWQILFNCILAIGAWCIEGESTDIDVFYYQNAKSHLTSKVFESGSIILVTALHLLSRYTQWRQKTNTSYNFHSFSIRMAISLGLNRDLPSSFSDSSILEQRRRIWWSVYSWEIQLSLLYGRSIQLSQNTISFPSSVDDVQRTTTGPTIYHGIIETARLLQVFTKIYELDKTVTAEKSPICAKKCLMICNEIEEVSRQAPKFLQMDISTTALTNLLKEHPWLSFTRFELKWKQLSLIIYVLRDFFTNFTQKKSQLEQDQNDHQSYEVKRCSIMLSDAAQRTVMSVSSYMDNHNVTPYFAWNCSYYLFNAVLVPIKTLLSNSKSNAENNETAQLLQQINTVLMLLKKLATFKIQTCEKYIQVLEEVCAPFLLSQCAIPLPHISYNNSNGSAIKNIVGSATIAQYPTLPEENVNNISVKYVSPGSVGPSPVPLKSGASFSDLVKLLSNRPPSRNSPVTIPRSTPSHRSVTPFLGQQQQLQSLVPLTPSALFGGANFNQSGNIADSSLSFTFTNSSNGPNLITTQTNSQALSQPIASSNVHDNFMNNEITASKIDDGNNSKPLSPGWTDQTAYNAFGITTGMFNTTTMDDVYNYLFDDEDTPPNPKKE

Test [11] has as its target zebrafish Estrogen Receptor (ER1), esr1 (gene 259252) (UniProt P57717). The test can be described thus: ATG_zfER1_XSP2: Attagene TRANS-FACTORIAL Multi-Species (XSP2) HepG2 Assay for zebrafish Estrogen Receptor (ER1) (AID 2283816). The essentials:
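HepG2 cells transiently transfected with a GAL4-UAS reporter and a chimeric zebrafish ER1-Gal4 construct, dosed 24 h. Reporter mRNA quantified by RT-PCR, labelling, HpaI digestion and capillary electrophoresis, relative to DMSO.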

Test [12] deals with chicken Estrogen Receptor (ERa), ESR1 (gene 396099) (UniProt P06212). The test can be described thus: ATG_chERa_XSP2: Attagene TRANS-FACTORIAL Multi-Species (XSP2) HepG2 Assay for chicken Estrogen Receptor (ERa) (AID 2283817).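 Note: actives raise reporter signal above DMSO so AC50 reflects ER activation.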 The essentials:
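HepG2 cells transiently transfected with multiplexed GAL4-UAS reporter units expressing chimeric chicken ERa-Gal4; 24 h compound exposure. Reporter mRNA measured by RT-PCR with 6-FAM labelling, HpaI digestion and capillary electrophoresis; gain-of-signal fitted versus DMSO.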

Test [13] concerns frog Estrogen Receptor (ER), gene 398734. The test can be described thus: ATG_frER1_XSP2: Attagene TRANS-FACTORIAL Multi-Species (XSP2) HepG2 Assay for frog Estrogen Receptor (ER) (AID 2283821).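 Note: hits raise reporter mRNA above DMSO baseline so potency means agonist or activator.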 The essentials:
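HepG2, transient MRTU transfection, chimeric NR-GAL4/UAS reporters; 24 h compound exposure, 24-well. Readout: reporter mRNA via RT-PCR + capillary electrophoresis, fluorescence. Positive fit vs DMSO baseline.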

Test [14] concerns zebrafish Estrogen Receptor (ER2b), gene 317733. The test is described as follows: ATG_zfER2b_XSP2: Attagene TRANS-FACTORIAL Multi-Species (XSP2) HepG2 Assay for zebrafish Estrogen Receptor (ER2b) (AID 2283823).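 Note: fitted upward as reporter gain over DMSO so potency reflects activation.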 A digest of the protocol: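 Reporter transcripts quantified by RT-PCR, fluorescent labelling and capillary electrophoresis after 24 h dosing of transfected HepG2 expressing zebrafish ER2b-GAL4 fusion. Medium contained 3 nM 6-alpha-fluorotestosterone plus 1.5 nM norgestrel; DMSO baseline.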

Test [15] concerns the target Estrogen receptor (Homo sapiens) (UniProt P03372). The test is described as follows: ATG_hERa_XSP2: Attagene TRANS-FACTORIAL Multi-Species (XSP2) HepG2 Assay for human Estrogen Receptor (ERa) (AID 2283827). A digest of the protocol: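 HepG2 cells transiently transfected with multiplexed GAL4-UAS reporters driven by chimeric receptor-Gal4 proteins, dosed 24 h with 3 nM 6-alpha-fluorotestosterone and 1.5 nM norgestrel present. Reporter mRNA by RT-PCR and capillary electrophoresis; gain-of-signal fit versus DMSO.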

The test system of test [16] is chicken Androgen Receptor (AR), gene 422165. The test can be described thus: ATG_chAR_XSP2: Attagene TRANS-FACTORIAL Multi-Species (XSP2) HepG2 Assay for chicken Androgen Receptor (AR) (AID 2283819).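 Note: hits raise reporter mRNA above DMSO so potency is for activation.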 A digest of the protocol:
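HepG2 cells transiently transfected with chicken AR–GAL4 chimeric reporter constructs, stimulated with 3 nM 6-alpha-fluorotestosterone plus 1.5 nM norgestrel, dosed 24 h. Reporter mRNA quantified by RT-PCR and capillary electrophoresis; gain of signal fitted versus DMSO.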

A short description of test [17]: ATG_M_32_XSP2: Attagene TRANS-FACTORIAL Multi-Species (XSP2) HepG2 Assay for M19 Transcription Factor (Internal Marker) (AID 2283826). The essentials: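 HepG2 cells transiently transfected with GAL4-UAS reporter units; XSP2 panel included 3 nM 6-alpha-fluorotestosterone and 1.5 nM norgestrel for androgen receptor stimulation. Reporter mRNA read 24 h post-dosing by RT-PCR/capillary electrophoresis; fitted upward versus DMSO.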

A short description of test [18]: ATG_M_19_XSP2: Attagene TRANS-FACTORIAL Multi-Species (XSP2) HepG2 Assay for M32 Transcription Factor (Internal Marker) (AID 2283822). A digest of the protocol:
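Internal background marker in a multi-species nuclear receptor TRANS panel: transfected HepG2 cells exposed 24 h, with 3 nM 6-alpha-fluorotestosterone and 1.5 nM norgestrel present. Readout is RT-PCR of reporter transcripts resolved by capillary electrophoresis, gain-of-signal versus DMSO.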

Test [19] deals with frog Androgen Receptor (AR), gene 399456. The test can be described thus: ATG_frAR_XSP2: Attagene TRANS-FACTORIAL Multi-Species (XSP2) HepG2 Assay for frog Androgen Receptor (AR) (AID 2283824).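 Note: actives raise reporter signal above DMSO so AC50 reflects agonist-like induction.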 A digest of the protocol:
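HepG2 cells transiently transfected with GAL4-UAS reporter units and frog (Xenopus laevis) AR-Gal4 chimera; reporter mRNA measured 24 h after dosing by RT-PCR and capillary electrophoresis. Gain of signal fitted relative to DMSO baseline.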

Several values for one entry are separate records, joined by “and”; a condition that tells them apart may be missing. Equal values may be shown once. Records with an inconclusive call do not appear. A structure can be active in one record and inactive in another. Activity calls are given as the source filed them. Rule for the calls: active = hit-call score of the fitted dose curve at least 0.9, where 1 is the maximum; inconclusive = response in the unintended direction; inactive = score below 0.9.

Chain of human Thyroid hormone Receptor beta (TRb), THRB (gene 7068) (P10828 whole entry, looked up, the tested form may be a part): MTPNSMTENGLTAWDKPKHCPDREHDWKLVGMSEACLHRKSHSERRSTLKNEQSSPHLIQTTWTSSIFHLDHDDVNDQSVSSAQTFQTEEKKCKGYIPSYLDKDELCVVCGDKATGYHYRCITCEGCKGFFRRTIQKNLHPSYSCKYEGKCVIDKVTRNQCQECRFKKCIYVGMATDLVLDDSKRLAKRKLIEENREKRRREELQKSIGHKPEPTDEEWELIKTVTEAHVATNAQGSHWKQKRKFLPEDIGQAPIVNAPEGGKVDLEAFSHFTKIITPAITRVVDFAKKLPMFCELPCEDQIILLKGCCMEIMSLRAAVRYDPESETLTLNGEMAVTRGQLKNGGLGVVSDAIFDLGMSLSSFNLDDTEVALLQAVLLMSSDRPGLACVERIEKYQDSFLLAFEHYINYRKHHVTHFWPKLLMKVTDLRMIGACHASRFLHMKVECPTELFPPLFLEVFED
Chain of zebrafish Thyroid Hormone Receptor alpha (TRa), thraa (gene 30670) (Q98867 whole entry, looked up, the tested form may be a part): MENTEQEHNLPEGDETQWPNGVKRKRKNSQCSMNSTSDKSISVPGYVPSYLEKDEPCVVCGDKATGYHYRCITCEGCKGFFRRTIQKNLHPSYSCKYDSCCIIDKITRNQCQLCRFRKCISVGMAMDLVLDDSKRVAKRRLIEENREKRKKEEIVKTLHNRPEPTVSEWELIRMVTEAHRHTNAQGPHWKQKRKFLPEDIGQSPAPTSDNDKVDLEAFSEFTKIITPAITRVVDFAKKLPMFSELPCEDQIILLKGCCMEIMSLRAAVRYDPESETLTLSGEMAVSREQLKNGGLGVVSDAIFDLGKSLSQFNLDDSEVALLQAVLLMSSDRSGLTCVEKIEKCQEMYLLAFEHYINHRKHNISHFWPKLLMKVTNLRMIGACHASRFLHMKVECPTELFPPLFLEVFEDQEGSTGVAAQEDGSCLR
Chain of Estrogen receptor (Homo sapiens) (P03372 whole entry, looked up, the tested form may be a part): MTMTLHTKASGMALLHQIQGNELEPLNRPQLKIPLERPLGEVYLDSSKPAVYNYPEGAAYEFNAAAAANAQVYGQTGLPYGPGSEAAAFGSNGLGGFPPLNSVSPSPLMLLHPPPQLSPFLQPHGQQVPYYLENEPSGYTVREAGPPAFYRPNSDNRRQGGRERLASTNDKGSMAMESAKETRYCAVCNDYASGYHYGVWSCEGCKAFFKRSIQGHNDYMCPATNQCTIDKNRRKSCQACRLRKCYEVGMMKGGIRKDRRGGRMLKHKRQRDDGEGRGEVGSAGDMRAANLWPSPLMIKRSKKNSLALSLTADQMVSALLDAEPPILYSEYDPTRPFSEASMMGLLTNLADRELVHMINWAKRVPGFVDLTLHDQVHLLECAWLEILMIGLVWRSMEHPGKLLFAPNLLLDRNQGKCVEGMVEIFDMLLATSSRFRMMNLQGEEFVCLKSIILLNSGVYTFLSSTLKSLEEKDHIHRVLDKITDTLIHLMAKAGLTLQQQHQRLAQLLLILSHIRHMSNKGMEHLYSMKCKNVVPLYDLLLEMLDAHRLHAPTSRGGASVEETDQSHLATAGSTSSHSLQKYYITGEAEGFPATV
Chain of zebrafish Estrogen Receptor (ER1), esr1 (gene 259252) (P57717 whole entry, looked up, the tested form may be a part): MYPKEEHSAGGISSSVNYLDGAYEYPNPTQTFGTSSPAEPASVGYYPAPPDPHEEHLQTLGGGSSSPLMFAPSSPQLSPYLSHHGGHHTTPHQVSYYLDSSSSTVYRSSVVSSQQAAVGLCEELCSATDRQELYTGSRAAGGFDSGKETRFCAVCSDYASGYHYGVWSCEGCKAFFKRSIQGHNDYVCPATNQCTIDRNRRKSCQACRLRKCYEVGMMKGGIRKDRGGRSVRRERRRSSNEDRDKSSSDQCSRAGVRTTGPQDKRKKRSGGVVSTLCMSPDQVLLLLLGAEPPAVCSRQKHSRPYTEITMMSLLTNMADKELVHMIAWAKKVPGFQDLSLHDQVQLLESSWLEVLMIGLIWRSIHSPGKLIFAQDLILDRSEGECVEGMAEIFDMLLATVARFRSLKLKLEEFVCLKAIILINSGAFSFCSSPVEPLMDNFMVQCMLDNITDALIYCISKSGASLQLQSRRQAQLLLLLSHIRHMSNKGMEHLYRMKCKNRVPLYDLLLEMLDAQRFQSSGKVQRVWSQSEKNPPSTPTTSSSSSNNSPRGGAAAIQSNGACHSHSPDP
Chain of zebrafish Thyroid Hormone Receptor beta (TRb), thrb (gene 30607) (Q9PVE4 whole entry, looked up, the tested form may be a part): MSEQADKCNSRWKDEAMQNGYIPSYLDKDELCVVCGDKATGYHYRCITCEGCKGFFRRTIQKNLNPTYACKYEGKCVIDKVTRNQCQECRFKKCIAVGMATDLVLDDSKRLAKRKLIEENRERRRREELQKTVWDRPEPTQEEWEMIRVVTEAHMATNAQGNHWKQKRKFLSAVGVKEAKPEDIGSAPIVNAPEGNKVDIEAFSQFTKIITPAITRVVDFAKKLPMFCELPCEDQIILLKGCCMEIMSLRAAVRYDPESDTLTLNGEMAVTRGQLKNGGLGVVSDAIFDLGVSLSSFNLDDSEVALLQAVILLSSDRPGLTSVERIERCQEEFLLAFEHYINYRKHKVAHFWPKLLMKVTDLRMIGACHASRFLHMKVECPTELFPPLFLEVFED
Chain of Estrogen receptor beta (Homo sapiens) (Q92731 whole entry, looked up, the tested form may be a part): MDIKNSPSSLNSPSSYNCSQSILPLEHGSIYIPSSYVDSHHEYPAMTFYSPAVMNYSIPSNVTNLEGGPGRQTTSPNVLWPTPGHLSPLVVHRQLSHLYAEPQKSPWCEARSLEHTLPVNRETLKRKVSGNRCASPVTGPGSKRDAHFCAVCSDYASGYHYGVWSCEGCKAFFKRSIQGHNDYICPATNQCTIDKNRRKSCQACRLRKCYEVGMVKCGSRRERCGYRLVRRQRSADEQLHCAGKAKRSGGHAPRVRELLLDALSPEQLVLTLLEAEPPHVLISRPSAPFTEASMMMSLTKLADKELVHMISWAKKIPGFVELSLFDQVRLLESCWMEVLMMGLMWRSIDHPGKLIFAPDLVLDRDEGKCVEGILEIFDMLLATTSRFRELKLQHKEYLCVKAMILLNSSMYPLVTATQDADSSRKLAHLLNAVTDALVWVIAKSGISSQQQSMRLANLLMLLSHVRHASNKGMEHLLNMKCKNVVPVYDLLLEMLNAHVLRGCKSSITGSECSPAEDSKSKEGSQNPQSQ
Chain of chicken Estrogen Receptor (ERa), ESR1 (gene 396099) (P06212 whole entry, looked up, the tested form may be a part): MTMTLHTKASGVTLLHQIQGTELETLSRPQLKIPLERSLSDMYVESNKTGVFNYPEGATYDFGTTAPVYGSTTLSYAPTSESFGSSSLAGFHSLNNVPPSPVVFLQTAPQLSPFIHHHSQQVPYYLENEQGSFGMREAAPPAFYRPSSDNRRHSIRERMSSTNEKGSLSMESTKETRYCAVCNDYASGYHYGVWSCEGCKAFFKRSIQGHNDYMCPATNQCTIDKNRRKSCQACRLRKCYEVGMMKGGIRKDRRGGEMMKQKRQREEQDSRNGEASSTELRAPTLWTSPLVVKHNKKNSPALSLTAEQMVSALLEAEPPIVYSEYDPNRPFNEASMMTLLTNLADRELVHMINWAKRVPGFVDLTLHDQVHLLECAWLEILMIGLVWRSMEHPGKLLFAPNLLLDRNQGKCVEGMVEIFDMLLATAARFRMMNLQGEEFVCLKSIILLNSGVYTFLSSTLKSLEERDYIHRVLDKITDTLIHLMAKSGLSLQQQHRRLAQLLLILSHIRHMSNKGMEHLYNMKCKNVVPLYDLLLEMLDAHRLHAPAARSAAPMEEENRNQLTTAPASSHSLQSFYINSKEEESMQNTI
Chain of human Thyroid hormone Receptor alpha (TRa), THRA (gene 7067) (P10827 whole entry, looked up, the tested form may be a part): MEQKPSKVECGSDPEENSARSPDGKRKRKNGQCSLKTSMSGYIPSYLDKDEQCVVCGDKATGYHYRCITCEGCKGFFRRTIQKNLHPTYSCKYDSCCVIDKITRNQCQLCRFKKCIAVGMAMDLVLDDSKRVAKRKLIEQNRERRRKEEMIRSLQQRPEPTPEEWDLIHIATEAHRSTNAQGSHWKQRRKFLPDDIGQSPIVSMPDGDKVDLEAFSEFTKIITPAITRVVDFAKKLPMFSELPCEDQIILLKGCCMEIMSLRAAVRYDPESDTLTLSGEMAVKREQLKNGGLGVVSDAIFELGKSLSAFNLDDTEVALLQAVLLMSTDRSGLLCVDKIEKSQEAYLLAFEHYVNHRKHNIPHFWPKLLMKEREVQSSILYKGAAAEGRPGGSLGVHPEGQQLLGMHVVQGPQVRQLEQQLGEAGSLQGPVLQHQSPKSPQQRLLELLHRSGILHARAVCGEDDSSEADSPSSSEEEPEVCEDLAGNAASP

Take `COP(=S)(OC)Oc1ccc(SC)c(C)c1`: the compound was called inactive in test [1], in test [2], in [3], in [4], in test [5] and in test [6]. The outcome in [7], in test [9], in [10] and in test [11] was inactive. For the same compound, the half-maximal activity concentration (AC50) in test [8] is 5.17 µM (active); in [12], 27.5 µM (active); in test [13] it was 27.3 µM (active); in test [14] it was 59 µM (active); in test [15], 8.43 µM (active).

As to `O=S(=O)(O)C(F)(F)C(F)(F)C(F)(F)C(F)(F)C(F)(F)C(F)(F)C(F)(F)C(F)(F)F`, the half-maximal activity concentration (AC50) in test [3] was 140 µM (active); in test [6], 154 µM (active); in test [14] it was 146 µM (active). Besides, the call in [5], in test [7], in [8], in test [12], in test [16] and in test [13] was inactive. The outcome in test [17] was inactive.

Consider `Oc1ccc(Cl)cc1Cc1ccccc1`, for which the call in [1], in [2], in [3], in [4], in test [5] and in test [6] was inactive. Further, the compound was called inactive in test [7], in test [8], in [9], in [10] and in [12]. Moreover, the AC50 in [14] was 14.6 µM (active).

On to `COP(=S)(OC)Oc1ccc([N+](=O)[O-])cc1`, for which the concentration at half-maximal activity (AC50) in test [8] is 29.6 µM (active) and 23.1 µM (active); in [9], 26.8 µM (active); in test [12] it was 27.7 µM (active) and 20.6 µM (active); in test [14] it was 39.3 µM (active); in test [15], 31.1 µM (active) and 40.7 µM (active). In addition, the outcome in [9], in [10], in test [11], in test [13], in test [18] and in test [14] was inactive.

`CCCN(CCC)c1c([N+](=O)[O-])cc(C(F)(F)F)cc1[N+](=O)[O-]`: the compound was called inactive in test [2], in test [3], in test [4], in test [5], in [6] and in [7]. The compound was called inactive in test [8], in test [10], in test [11], in test [12], in [13] and in test [18]. Further, in test [17], the result was inactive. For the same compound, the results for the AC50 in test [14] and in test [15] were 69.9 µM (active) and 18.8 µM (active), respectively.

For `O=C(O)C(F)(F)C(F)(F)C(F)(F)C(F)(F)C(F)(F)C(F)(F)C(F)(F)F`, the outcome in test [7], in [16], in test [13], in test [18], in test [19] and in test [17] was inactive. The AC50 in test [8] is 35.5 µM (active); in test [9], 38.4 µM (active); in [12], 37.9 µM (active); in [14], 124 µM (active).

For orientation: AC50 means the concentration giving half of the maximal activity seen.
